Neddylation inh: cullin neddylation inhibition; calls only at 25 µM; P61081+Q13564; 360,000 tested, 0.58% active; TR-FRET cullin neddylation, biochemical; in the data active = inhibition above about 36%
UHRF1 binding: blocks human UHRF1 binding to methylated DNA; UHRF1 binding to methylated oligo, TR-FRET; inhibition, % at 4.4 µM; Q96T88; AID 687016; 370,000 tested, 0.75% active; in the data active = inhibition above about 21%;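 also: UHRF1 SRA domain binding a hemimethylated CpG hairpin DNA probe; 0% = median of test compound wells and 100% = reference inhibitor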
proKLK7 act: activators of human kallikrein-7 zymogen; P49862; purified proKLK7, EDANS-DABCYL substrate fluorescence; 100% is mature enzyme control, 0% vehicle; activation, % at 7 µM; 370,000 tested, 0.9% active;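 active = activation above the mean of all tested compounds plus 3 SD, computed per campaign excluding outliers beyond control limits, cut at about 13% in these data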
Rin1 Abl inh: human Rin1-Abl interaction inhibition; P00519+Q13671; TR-FRET Rin1/Abl binding, biochemical; inhibition, % at 7.35 µM; 360,000 tested, 0.4% active; in the data active = inhibition above about 5%, passing the limit was not always enough
MBD2 DNA inh: inhibitors of human MBD2 binding to methylated oligonucleotide; TR-FRET; inhibition, % at 4.4 µM; 370,000 tested, 0.31% active; in the data active = inhibition above about 13%
LEDGF integ inh: blocks HIV-1 LEDGF/p75-dependent DNA integration; TR-FRET IN-LEDGF/p75 DNA integration, Eu/Cy5; inhibition, % at 3.7 µM; 370,000 tested, 0.64% active;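 active = inhibition above the screen-wide mean plus 3 SD, cut at about 13% in these data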;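 also: signal is the Cy5 over europium emission ratio at 671 and 618 nm; 0% = plate median of compound wells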
Rin1-Abl confirm: Rin1-Abl interaction inhibition confirmation. AID 602124. inhibition, % at 7.35 µM. TR-FRET Rin1-Abl binding, purified proteins. shares compounds with Rin1 Abl inh. 1,300 tested, 49% active
GFP quencher: quenches GFP fluorescence, counter-screen for Rin1-Abl inhibitors; shares compounds with Rin1 Abl inh; inhibitors/quenchers counterscreen; inhibition, % at 6.75 µM; 1,300 tested, 8.5% active; AID 602125;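 also: ABL1-eGFP fusion protein alone without its partner RIN1-SBP; 0% = protein with vehicle and 100% = wells lacking protein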
GFP quench dose: counter-screen for Rin1-Abl inhibitors: GFP quenchers, dose response | IC50, µM | AID 602182 | GFP fluorescence interference/quenching counterscreen | 230 tested, under 10 active | shares compounds with Rin1 Abl inh; call rule not given here;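 also: ABL1-eGFP fusion protein alone without its RIN1 binding partner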
* = called active by the depositor. Hits are enriched below; roughly 3.1% of the tested compounds scored in any of these assays. Rule as the data show it, unless noted: active = inhibition above about 6.5%; inactive = the rest.

`Cc1ccc(C(=O)O/N=C(\N)c2cccnc2)cc1[N+](=O)[O-]` gave Neddylation inh inactive, UHRF1 binding -8.1, proKLK7 act -0.3, Rin1 Abl inh 6.9*, MBD2 DNA inh 0.2, LEDGF integ inh -4.0, Rin1-Abl confirm -1.4 and GFP quencher -1.8.
N#Cc1ccc(NC(=O)Nc2cccc(C#N)c2)cc1 was read as Neddylation inh inactive, UHRF1 binding 5.4, proKLK7 act 0.5, Rin1 Abl inh 8.0*, MBD2 DNA inh 3.5, LEDGF integ inh 0.8, Rin1-Abl confirm -1.3 and GFP quencher -2.7.
For N#Cc1ccc2c(c1)nnn2-c1ccccc1 the results were Neddylation inh inactive, UHRF1 binding -1.6, proKLK7 act 0.2, Rin1 Abl inh -1.3, MBD2 DNA inh -0.8 and LEDGF integ inh -2.9.
Screening Cn1c(SCC(=O)Nc2ccc(NC(=O)c3cccc(F)c3)cc2)nnc1-c1ccncc1 returned Neddylation inh inactive, UHRF1 binding -2.2, proKLK7 act 0.3, Rin1 Abl inh 0.7, MBD2 DNA inh 2.6 and LEDGF integ inh -5.7.
`CCc1c(C)nc2cc(-c3ccccc3)[nH]n2c1=O` gave UHRF1 binding 0.6, proKLK7 act -13.1, Rin1 Abl inh -2.4, MBD2 DNA inh 4.9 and LEDGF integ inh -1.6.
COc1ccc(C(C)(C)C)cc1NC(=O)COC(=O)CSCc1c(C)noc1C was read as Neddylation inh inactive, UHRF1 binding -0.4, proKLK7 act -0.3, Rin1 Abl inh -0.7, MBD2 DNA inh -6.8 and LEDGF integ inh -1.5.
`COc1cc(=O)[nH]c(SCC(=O)Nc2ccc3ccccc3c2)n1` gave Neddylation inh inactive, UHRF1 binding -1.4, proKLK7 act 0.2, Rin1 Abl inh 12.7*, MBD2 DNA inh -0.7, LEDGF integ inh 1.4, Rin1-Abl confirm 0.1 and GFP quencher 0.1.
COc1ccc2c(CC(=O)N[C@@H](Cc3ccccc3)C(=O)O)cc(=O)oc2c1C was read as UHRF1 binding -1.9, proKLK7 act 6.5, Rin1 Abl inh -0.2, MBD2 DNA inh 7.9 and LEDGF integ inh 2.6.
For COc1ccc(C(NC=O)c2cc(OC)c(OC)cc2Br)cc1OC (stereo not drawn) the results were Neddylation inh inactive, UHRF1 binding -0.8, proKLK7 act -0.1, Rin1 Abl inh -3.1, MBD2 DNA inh -2.7 and LEDGF integ inh 3.2.
`C[C@H](NC(=O)c1ncn2c1c(=O)[nH]c1ccc(Br)cc12)c1ccccc1` gave Neddylation inh inactive, UHRF1 binding 3.0, proKLK7 act -0.4, Rin1 Abl inh 7.9*, MBD2 DNA inh 0.2, LEDGF integ inh 3.1, Rin1-Abl confirm -22.4 and GFP quencher -0.1.
Screening COc1ccc(NC(=O)/C(C#N)=C/c2ncc([N+](=O)[O-])n2C)c(OC)c1 returned Neddylation inh inactive, UHRF1 binding 1.2, proKLK7 act -0.2, Rin1 Abl inh -1.4, MBD2 DNA inh -0.8 and LEDGF integ inh 0.2.
Cc1ccccc1CN1CCCCC(NC(=O)c2cccc(C(F)(F)F)c2)C1=O (stereo not drawn) was read as UHRF1 binding -1.6, proKLK7 act 0.5, MBD2 DNA inh -4.4 and LEDGF integ inh 1.9.
For Brc1ccc(N=NNc2ccccc2)cc1 the results were Neddylation inh inactive, UHRF1 binding -0.5, proKLK7 act 0.1, Rin1 Abl inh 5.8*, MBD2 DNA inh 1.5, LEDGF integ inh 2.7, Rin1-Abl confirm -1.6 and GFP quencher -0.7.
Screening CCCNC(=O)c1cc(C2CCCCN2C(=O)c2ccc3c(c2)CCO3)on1 (stereo not drawn) returned Neddylation inh inactive, UHRF1 binding 0.2, proKLK7 act -0.5, Rin1 Abl inh 15.0*, MBD2 DNA inh -0.1, LEDGF integ inh 1.3, Rin1-Abl confirm -2.5 and GFP quencher 0.8.

Source: PubChem BioAssay (several laboratories)
